The values below come from PubChem BioAssay (Tox21).

Experiment [1] is described as follows: qHTS assay to identify aromatase inhibitors - cell viability counter screen (AID 743084).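 Also: cells stimulated with testosterone during compound exposure; nearly all actives have a fitted effect of over 55% in size.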 Background: In qHTS, concentration-response curves come from the screen itself.
Experiment [2] can be described thus: qHTS assay to identify small molecule that activate the aryl hydrocarbon receptor (AhR) signaling pathway - cell viability counter screen (AID 743086).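 Also: HepG2 liver cells carrying the AhR DRE luciferase reporter; series mostly up to about 70 µM; nearly all actives have a fitted effect of over 45% in size.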 In outline:
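Cytotoxicity counter screen: CellTiter-Fluor signal (30 min, 37 C) in 4000 HepG2 cells/well carrying the DRE-luciferase reporter, following 24 h compound exposure at 37 C.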

Experiment [3] can be described thus: qHTS assay to identify small molecule antagonists of the peroxisome proliferator-activated receptor gamma (PPARg) signaling pathway - cell viability counter screen (AID 743194). Also: nearly all actives have a fitted effect of over 55% in size. In short, it runs like this: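 Viability was measured as CellTiter-Glo luminescence in GeneBLAzer PPARg UAS-bla HEK293H cells. These cells had been exposed 17 h at 37 C to compounds together with rosiglitazone at 50 nM final, with the beta-lactamase readout taken in the same wells.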

A short description of experiment [4]: qHTS assay for small molecule agonists of the antioxidant response element (ARE) signaling pathway (AID 743202; active = well fitted activation curve with a large enough effect in the signal ratio in the repeat runs, not every such curve was filed as active; the % refers to the signal ratio). In short, it runs like this:
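After 16 hours of compound treatment at 37 C, HepG2 cells with a stably integrated ARE-driven beta-lactamase reporter were loaded 2 hours at room temperature with LiveBLAzer B/G FRET substrate and fluorescence intensity measured.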

Experiment [5] can be described thus: qHTS assay for small molecule agonists of the antioxidant response element (ARE) signaling pathway - cell viability counter screen (AID 743203; calls by dose curve; also: nearly all actives have a fitted effect of over 55% in size; also: potency is read from the fitted curve at half-maximal effect). In outline:
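Measured in the same wells as the beta-lactamase ARE reporter, this read-out is CellTiter-Glo luminescence from HepG2 ARE-bla cells given compounds for 16 hrs.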

Experiment [6] is described as follows: qHTS assay for small molecule activators of the heat shock response signaling pathway - cell viability counter screen (AID 743209). Also: nearly all actives have a fitted effect of over 50% in size. In short, it runs like this: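 Same-well multiplex: after 2.5 h room-temperature incubation with LiveBLAzer B/G substrate and fluorescence reading, CellTiter-Glo reagent was added to HSE-bla HeLa cells that had received compound for 5 h at 37 C; luminescence read after 30 min.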

Experiment [7] in a line: qHTS assay for small molecule activators of the heat shock response signaling pathway (AID 743210; active = well fitted activation curve with a large enough effect in the signal ratio in the repeat runs, with a control signal flat, not every such curve was filed as active; the % refers to the signal ratio; also: series mostly up to about 63 µM). In outline:
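Compound exposure lasted 5 h at 37 C in HeLa cells carrying a heat-shock-element-driven beta-lactamase reporter. Read-out: fluorescence intensity after 2.5 h room-temperature loading with LiveBLAzer B/G FRET substrate.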

The nature of experiment [8]: qHTS assay to identify small molecule agonists of the peroxisome proliferator-activated receptor delta (PPARd) signaling pathway - cell viability counter screen (AID 743211). Also: nearly all actives have a fitted effect of over 55% in size. In outline: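 Viability was measured as CellTiter-Glo luminescence (30 min, room temperature) in the same wells as the beta-lactamase readout. GeneBLAzer PPARd UAS-bla HEK293H cells received compound after 5 h plating and were incubated 17 h at 37 C.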

Experiment [9] deals with Peroxisome proliferator-activated receptor delta (Homo sapiens) (UniProt Q03181). As to the kind of experiment: qHTS assay to identify small molecule agonists of the peroxisome proliferator-activated receptor delta (PPARd) signaling pathway (AID 743212; calls by dose curve). In short, it runs like this: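 Beta-lactamase reporter readout: a ratiometric FRET signal from the LiveBLAzer substrate after 2 h at room temperature. Compound exposure at 37 °C in PPARδ-bla HEK293H cells driven by an upstream activator sequence.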

Experiment [10] can be described thus: qHTS assay to identify small molecule antagonists of the peroxisome proliferator-activated receptor delta (PPARd) signaling pathway - cell viability counter screen (AID 743213). Also: nearly all actives have a fitted effect of over 50% in size. In short, it runs like this: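 CellTiter-Glo was added to PPARd-bla HEK293H wells following 17 h compound treatment in the presence of 300 nM L165041. Luminescence was recorded after 30 min at room temperature.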

For experiment [11], the target named is Peroxisome proliferator-activated receptor delta (Homo sapiens) (UniProt Q03181). As to the kind of experiment: qHTS assay to identify small molecule antagonists of the peroxisome proliferator-activated receptor delta (PPARd) signaling pathway (AID 743215; active = well fitted inhibition curve with a large enough effect in the signal ratio in the repeat runs, not every such curve was filed as active; the % refers to the signal ratio;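 also: cells stimulated with agonist L165041 at 300 nM final during compound exposure; series mostly up to about 62 µM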). In short, it runs like this: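 Fluorescence from cleaved LiveBLAzer B/G FRET substrate (2 h, room temperature) reports PPARd-driven beta-lactamase in HEK293H UAS-bla cells. Cells had been treated 17 h at 37 C with compound plus 300 nM final L165041.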

A short description of experiment [12]: qHTS assay to identify small molecule agonists of the farnesoid-X-receptor (FXR) signaling pathway - cell viability counter screen (AID 743218). Also: nearly all actives have a fitted effect of over 45% in size. In short, it runs like this:
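Readout: CellTiter-Glo luminescence, 30 min RT, multiplexed after the FXR-bla FRET reading. HEK 293T FXR-UAS-bla cells received compound 5 h post-plating and were incubated 16 h at 37 C.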

Experiment [13] can be described thus: qHTS assay to identify small molecule antagonists of the farnesoid-X-receptor (FXR) signaling pathway - cell viability counter screen (AID 743221; active = well fitted cell-killing curve with a large enough effect in the repeat runs, not every such curve was filed as active; also: nearly all actives have a fitted effect of over 50% in size; also: potency is read from the fitted curve at half-maximal effect). In outline:
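Cytotoxicity counter screen run in the FXR-bla reporter wells: HEK 293T cells exposed to compound with 50 uM (final) chenodeoxycholic acid for 16 h, 37 C, then viability measured by CellTiter-Glo luminescence after 30 min, room temperature.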

Experiment [14] deals with Aryl hydrocarbon receptor (Homo sapiens) (UniProt P35869). Nature of the experiment: qHTS assay to identify small molecule that activate the aryl hydrocarbon receptor (AhR) signaling pathway (AID 743085). Also: nearly all actives have a fitted effect of over 15% in size. Also: potency is read from the fitted curve at half-maximal effect.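 As to activation: HG2L7.5c1 human HepG2 liver cells with stably integrated DRE-driven firefly reporter; series mostly up to about 70 µM.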 In outline:
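Luminescence (ONE-Glo) from a dioxin-responsive-element luciferase reporter in HG2L7.5c1 HepG2 cells after 24 hr compound exposure at 37C; viability measured by CellTiter-Fluor fluorescence beforehand.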

Experiment [15] deals with Bile acid receptor (Homo sapiens) (UniProt Q96RI1). As to the kind of experiment: qHTS assay to identify small molecule antagonists of the farnesoid-X-receptor (FXR) signaling pathway (AID 743217; active = well fitted inhibition curve with a large enough effect in the signal ratio in the repeat runs, not every such curve was filed as active; the % refers to the signal ratio). In outline: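 FRET fluorescence after 2 h room-temperature LiveBLAzer loading gives the readout. Prior step: FXR-bla HEK 293T cells, seeded and incubated 5 h, received test compounds plus 50 uM final CDCA for 16 h at 37 °C.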

The target is the same in experiment [16]. As to the kind of experiment: qHTS assay to identify small molecule agonists of the farnesoid-X-receptor (FXR) signaling pathway (AID 743220; active = well fitted activation curve with a large enough effect in the signal ratio in the repeat runs, not every such curve was filed as active; the % refers to the signal ratio). In short, it runs like this: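 FXR-UAS-bla HEK 293T cells carrying a UAS-driven beta-lactamase reporter were plated for 5 h at 37C/5% CO2, then exposed to DMSO-dissolved Tox21 10K compounds for 16 h at 37C. A LiveBLAzer B/G FRET substrate was loaded for 2 h at room temperature before fluorescence reading.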

Experiment [17] has as its target Peroxisome proliferator-activated receptor gamma (Homo sapiens) (UniProt P37231). As to the kind of experiment: qHTS assay to identify small molecule agonists of the peroxisome proliferator-activated receptor gamma (PPARg) signaling pathway (AID 743094; active = well fitted activation curve with a large enough effect in the signal ratio in the repeat runs, not every such curve was filed as active; the % refers to the signal ratio). In short, it runs like this:
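Cell-based bla reporter, HEK293H background, PPARg-driven UAS. Pre-incubation 5 h, 37C, 5% CO2. Compound 17 h, 37C. Substrate 1 h RT; fluorescence.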

Experiment [18] has the same target. Nature of the experiment: qHTS assay to identify small molecule antagonists of the peroxisome proliferator-activated receptor gamma (PPARg) signaling pathway (AID 743191; calls by dose curve; also: series mostly up to about 63 µM; nearly all actives have a fitted effect of over 30% in size). In short, it runs like this: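 Beta-lactamase reporter under UAS control in HEK293H PPARg-bla cells; compound treatment 17 h at 37C. Read-out: fluorescence intensity after 1 h room-temperature incubation with LiveBLAzer B/G FRET substrate.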

Experiment [19] concerns the target Vitamin D3 receptor (Homo sapiens) (UniProt P11473). As to the kind of experiment: qHTS assay to identify small molecule agonists of the vitamin D receptor (VDR) signaling pathway (AID 743222; calls by dose curve). In short, it runs like this: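 Following 4 h attachment at 37C, VDR-bla cells (2,000 per well) received DMSO-dissolved compounds or controls. After 16 h incubation, LiveBLAzer B/G FRET substrate was added and fluorescence read 2 h later at room temperature.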

Experiment [20] has the same target. Nature of the experiment: qHTS assay to identify small molecule antagonists of the vitamin D receptor (VDR) signaling pathway (AID 743223; active = well fitted inhibition curve with a large enough effect in the signal ratio in the repeat runs, not every such curve was filed as active; the % refers to the signal ratio). In short, it runs like this: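 Antagonist mode: compound added to VDR-bla cells alongside agonist 1alpha,25-dihydroxyvitamin D3 (3 nM final), incubation 16 h at 37C. Read-out is LiveBLAzer FRET fluorescence, 2 h at room temperature.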

The structures appear in SMILES notation. Records with an inconclusive call do not appear. Active and inactive are the calls of the source. Unless noted, calls follow the shape of the dose curve; as a rule, active = well fitted curve in the direction sought with a large enough effect in the repeat runs; inconclusive = weak or mixed curves; inactive = no such curve, though single readings can be large; an effect the other way counts as inactive or inconclusive.

Sequence of Vitamin D3 receptor (Homo sapiens) (P11473 whole entry, looked up): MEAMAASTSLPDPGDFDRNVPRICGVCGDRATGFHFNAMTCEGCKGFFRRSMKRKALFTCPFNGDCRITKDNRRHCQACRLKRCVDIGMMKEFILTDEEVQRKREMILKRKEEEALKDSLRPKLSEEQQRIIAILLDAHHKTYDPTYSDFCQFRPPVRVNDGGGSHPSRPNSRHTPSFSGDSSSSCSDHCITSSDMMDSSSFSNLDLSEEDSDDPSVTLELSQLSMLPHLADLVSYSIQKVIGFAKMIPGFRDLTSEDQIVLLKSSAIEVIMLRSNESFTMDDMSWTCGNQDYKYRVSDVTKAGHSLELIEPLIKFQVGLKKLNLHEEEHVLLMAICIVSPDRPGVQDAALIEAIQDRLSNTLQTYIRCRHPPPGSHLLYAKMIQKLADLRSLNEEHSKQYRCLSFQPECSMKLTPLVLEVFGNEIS
Sequence of Peroxisome proliferator-activated receptor delta (Homo sapiens) (Q03181 whole entry, looked up): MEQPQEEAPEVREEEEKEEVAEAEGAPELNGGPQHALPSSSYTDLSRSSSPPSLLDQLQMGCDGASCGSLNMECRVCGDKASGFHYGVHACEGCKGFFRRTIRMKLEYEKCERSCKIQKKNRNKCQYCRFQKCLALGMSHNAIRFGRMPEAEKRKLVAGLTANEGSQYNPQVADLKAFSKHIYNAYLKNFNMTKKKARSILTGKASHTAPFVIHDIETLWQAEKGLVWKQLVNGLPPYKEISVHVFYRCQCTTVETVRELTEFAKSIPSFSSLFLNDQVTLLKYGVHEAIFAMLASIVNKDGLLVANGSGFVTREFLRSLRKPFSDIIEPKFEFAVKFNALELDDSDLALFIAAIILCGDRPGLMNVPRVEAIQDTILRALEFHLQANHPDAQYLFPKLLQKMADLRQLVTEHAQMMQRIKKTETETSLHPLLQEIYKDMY
Sequence of Aryl hydrocarbon receptor (Homo sapiens) (P35869 whole entry, looked up): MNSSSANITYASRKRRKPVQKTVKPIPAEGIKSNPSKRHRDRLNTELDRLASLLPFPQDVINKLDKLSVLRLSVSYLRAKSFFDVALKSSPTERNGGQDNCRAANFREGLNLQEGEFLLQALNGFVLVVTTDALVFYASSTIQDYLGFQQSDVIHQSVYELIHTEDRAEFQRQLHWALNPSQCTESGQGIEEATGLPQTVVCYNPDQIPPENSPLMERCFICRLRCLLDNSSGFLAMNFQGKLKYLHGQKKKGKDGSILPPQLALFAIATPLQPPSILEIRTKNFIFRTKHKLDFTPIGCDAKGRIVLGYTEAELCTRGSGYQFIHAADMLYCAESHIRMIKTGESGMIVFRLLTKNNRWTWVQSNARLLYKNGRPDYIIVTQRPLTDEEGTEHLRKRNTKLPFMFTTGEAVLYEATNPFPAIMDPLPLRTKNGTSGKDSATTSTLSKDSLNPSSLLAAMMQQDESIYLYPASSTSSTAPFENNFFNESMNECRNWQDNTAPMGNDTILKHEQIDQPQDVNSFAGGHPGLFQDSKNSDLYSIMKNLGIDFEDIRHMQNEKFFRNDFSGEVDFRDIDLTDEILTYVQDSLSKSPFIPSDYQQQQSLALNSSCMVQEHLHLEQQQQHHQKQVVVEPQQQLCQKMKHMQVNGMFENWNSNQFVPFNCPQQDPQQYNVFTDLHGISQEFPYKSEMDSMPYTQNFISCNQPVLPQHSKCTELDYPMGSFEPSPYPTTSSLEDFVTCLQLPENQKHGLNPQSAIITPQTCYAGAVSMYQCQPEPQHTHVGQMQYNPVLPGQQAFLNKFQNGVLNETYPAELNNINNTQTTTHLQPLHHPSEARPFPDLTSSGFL
Sequence of Bile acid receptor (Homo sapiens) (Q96RI1 whole entry, looked up): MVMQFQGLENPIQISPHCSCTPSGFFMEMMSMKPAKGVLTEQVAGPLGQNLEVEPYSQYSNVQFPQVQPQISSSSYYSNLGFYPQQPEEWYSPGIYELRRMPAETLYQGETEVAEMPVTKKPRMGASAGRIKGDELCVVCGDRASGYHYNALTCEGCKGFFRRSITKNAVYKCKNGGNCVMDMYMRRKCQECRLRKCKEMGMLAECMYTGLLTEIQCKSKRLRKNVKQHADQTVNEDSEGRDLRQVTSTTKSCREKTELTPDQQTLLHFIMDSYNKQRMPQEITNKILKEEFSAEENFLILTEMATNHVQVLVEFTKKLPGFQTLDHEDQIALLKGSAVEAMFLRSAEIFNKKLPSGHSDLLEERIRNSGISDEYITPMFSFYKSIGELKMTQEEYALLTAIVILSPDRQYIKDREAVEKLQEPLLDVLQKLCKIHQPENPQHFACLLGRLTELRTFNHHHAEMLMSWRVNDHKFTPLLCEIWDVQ
Sequence of Peroxisome proliferator-activated receptor gamma (Homo sapiens) (P37231 whole entry, looked up): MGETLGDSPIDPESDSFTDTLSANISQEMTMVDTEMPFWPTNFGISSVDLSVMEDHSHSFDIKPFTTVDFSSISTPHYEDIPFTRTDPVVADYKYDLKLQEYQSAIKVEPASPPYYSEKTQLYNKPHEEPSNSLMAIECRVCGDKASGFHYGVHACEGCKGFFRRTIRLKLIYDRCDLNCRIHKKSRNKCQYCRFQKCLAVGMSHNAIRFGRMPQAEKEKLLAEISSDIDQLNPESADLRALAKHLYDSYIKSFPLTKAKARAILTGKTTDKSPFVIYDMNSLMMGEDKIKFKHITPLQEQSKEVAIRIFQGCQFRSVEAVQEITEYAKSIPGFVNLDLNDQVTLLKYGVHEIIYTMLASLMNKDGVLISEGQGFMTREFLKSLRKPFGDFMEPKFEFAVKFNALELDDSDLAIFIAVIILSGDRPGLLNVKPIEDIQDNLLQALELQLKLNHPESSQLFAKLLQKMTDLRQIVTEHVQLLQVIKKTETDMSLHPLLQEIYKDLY

Turning to `CCOC(N)=O`, the Potency entry in experiment [1], in [2], in [3], in [4], in [5] and in [6] was “inactive” throughout. The Potency result in experiment [8], in experiment [9], in experiment [10], in [11], in [12] and in [13] was “inactive” throughout. Further, the molecule was classed as inactive in experiment [7].
On to `Oc1ccccc1`, for which the Potency result in experiment [1], in [14], in experiment [2], in [3], in experiment [4] and in experiment [5] was “inactive” in each case. Also, the Potency entry in [6], in [8], in experiment [10], in [15], in experiment [12] and in experiment [13] was “inactive” throughout. For the same molecule, in [16], the molecule was called inactive.
`CN(C)CCOC(c1ccccc1)c1ccccc1`: the Potency entry in [1], in experiment [2], in experiment [3], in experiment [4], in experiment [5] and in [6] was “inactive” each time. For the same molecule, the Potency entry in [8], in experiment [10], in [12] and in [13] was “inactive” in each case. Also, the call in experiment [7] was inactive.
Consider `CCCCC(CC)C(=O)O` (stereo not given), for which the Potency result in experiment [1], in experiment [2], in [17], in experiment [18], in experiment [3] and in experiment [4] was “inactive” in each case. Moreover, the Potency entry in [5], in experiment [6], in experiment [8], in experiment [9], in [10] and in experiment [11] was “inactive” throughout. The Potency result in experiment [12] and in [13] was “inactive” in each case. Moreover, the result in experiment [7] was inactive.
`CCc1nc(N)nc(N)c1-c1ccc(Cl)cc1`: the Potency entry in experiment [1], in experiment [14], in experiment [2], in [3], in [6] and in [9] was “inactive” throughout. Moreover, the Potency entry in experiment [10], in experiment [11], in experiment [15], in experiment [19] and in experiment [20] was “inactive” in each case. Also, the results for the Potency in [5] and in experiment [13] were 5.31 µM (active) and 24.9 µM (active), respectively. In addition, the molecule was called inactive in experiment [7] and in [16].
Regarding `CC(=O)CC(c1ccccc1)c1c(O)c2ccccc2oc1=O` (stereo not given), the Potency result in [2], in experiment [3], in [4], in [5], in experiment [6] and in experiment [8] was “inactive” throughout. Moreover, the Potency entry in [10], in experiment [12], in [13], in [19] and in experiment [20] was “inactive” in each case.
With `Nc1ccc(O)c([N+](=O)[O-])c1`, the Potency in experiment [14] was 43.3 µM (active). For the same molecule, the Potency entry in experiment [17], in experiment [8], in experiment [9] and in [10] was “inactive” throughout. Further, the molecule was classed as inactive in experiment [7].
As to `O=C(Nc1ncc([N+](=O)[O-])s1)c1cccs1`, the Potency in [14] was 2.98 µM (active). Further, the Potency result in experiment [2], in experiment [9], in [11], in experiment [15], in [19] and in experiment [20] was “inactive” throughout. For the same molecule, the outcome in experiment [7] and in [16] was inactive.
As for `C1=CC2C3C=CC(C3)C2C1` (stereo not given), the Potency result in [1], in [2], in experiment [5], in experiment [6], in [10] and in experiment [13] was “inactive” each time. Besides, in experiment [7], the molecule was called inactive.
